Data as given in PubChem BioAssay (NCI).
Compounds without any hit were thinned out: in the full panel of roughly 83,000, 20% have a hit.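 Percent growth is the endpoint: 0 to 100 indicates growth inhibition (40 means 60% inhibition), 0 means no net growth, and negative values indicate cell death.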 The source made the active and inactive calls. How the source made its calls: active means growth percent below 10; inactive means the rest.

Legend:
Experiment in all cases: NCI-60 one-dose screen, 48 h (100 = growth as untreated, 0 = no growth, -100 = all killed)
Settings in all cases: 10 µM unless noted
T-47D breast = tested on: T-47D breast
BT-549 breast = tested on: BT-549 breast
MDA-MB-435 melanoma = tested on: MDA-MB-435 melanoma
SW-620 colon = tested on: SW-620 colon
MCF7 breast = tested on: MCF7 breast
HCT-116 colon = tested on: HCT-116 colon
HCC-2998 colon = tested on: HCC-2998 colon
KM12 colon = tested on: KM12 colon

Measured: growth

O=C1CCC(c2c(O)cc(O)c3c(=O)c(O)c(-c4ccc(O)c(O)c4)oc23)N1 (stereo unspecified)
inactive: T-47D breast 83.6% | BT-549 breast 112% | MDA-MB-435 melanoma 110% | SW-620 colon 108% | MCF7 breast 95.2% | HCT-116 colon 99.8% | HCC-2998 colon 89.4% | KM12 colon 101%

O=C(Nc1ccccc1F)Nc1ccccc1Cl
inactive: T-47D breast 72.5% | BT-549 breast 85.7% | MDA-MB-435 melanoma 97.4% | SW-620 colon 96.2% | MCF7 breast 90.5% | HCT-116 colon 101% | HCC-2998 colon 99.2% | KM12 colon 83.5%

O=c1cc(Cl)[nH]c(=O)[nH]1
inactive: T-47D breast 95.1% | BT-549 breast 103% | MDA-MB-435 melanoma 111% | SW-620 colon 106% | MCF7 breast 92.5% | HCT-116 colon 101% | HCC-2998 colon 93.5% | KM12 colon 105%

COc1ccc(Cl)cc1NC(=O)c1cc2c([nH]1)-c1nc(N)sc1CCC2
inactive: T-47D breast 88.2% | BT-549 breast 102% | MDA-MB-435 melanoma 103% | SW-620 colon 107% | MCF7 breast 98.9% | HCT-116 colon 110% | HCC-2998 colon 109% | KM12 colon 97.3%

COc1cc(-c2nc3sc(C)cn3c2/C=C2\C(=O)Nc3ccccc32)c(Br)c(OC)c1OC
inactive: T-47D breast 51.5% | BT-549 breast 14.8% | SW-620 colon 21.2% | HCT-116 colon 22% | HCC-2998 colon 97% | KM12 colon 15.1%
active: MDA-MB-435 melanoma -8.78% | MCF7 breast 1.61%

COc1ccc2c(c1)OC(N(C(C)=O)C(C)=O)=C(C#N)C2c1ccc(F)cc1 (stereo unspecified)
active: MDA-MB-435 melanoma -29.2%
inactive: T-47D breast 42% | BT-549 breast 38.1% | SW-620 colon 20.9% | MCF7 breast 17.8% | HCT-116 colon 25.5% | HCC-2998 colon 59.2% | KM12 colon 25.6%

Cc1ncc(CO)c(C(=O)O)c1O
inactive: T-47D breast 78.4% | BT-549 breast 86.6% | MDA-MB-435 melanoma 106% | SW-620 colon 108% | MCF7 breast 98.9% | HCT-116 colon 78% | HCC-2998 colon 95.3% | KM12 colon 101%

O=C(NCCNc1nccc(-c2c(-c3cccc(O)c3)nc3sccn23)n1)c1ccccc1
inactive: T-47D breast 58.6% | BT-549 breast 61.4% | MDA-MB-435 melanoma 24% | SW-620 colon 78.2% | MCF7 breast 38.1% | HCT-116 colon 42.5% | HCC-2998 colon 97.8% | KM12 colon 75.9%

CC(CCC(=O)O)[C@H]1CCC2C3C(=O)C[C@@H]4CC(=O)CC[C@]4(C)C3CC(=O)[C@@]21C (stereo partly specified)
inactive: T-47D breast 97% | BT-549 breast 112% | MDA-MB-435 melanoma 96.5% | SW-620 colon 98.7% | MCF7 breast 105% | HCT-116 colon 112% | HCC-2998 colon 103% | KM12 colon 108%

CN(C)CCNc1nc2ccccc2c2c(=O)c3ccccc3sc12
inactive: T-47D breast 49% | BT-549 breast 74.4% | KM12 colon 18.5%
active: MDA-MB-435 melanoma 8.44% | SW-620 colon -54% | MCF7 breast -46.9% | HCT-116 colon -9.31% | HCC-2998 colon -11.3%

CC(C)(CCN=C(N)Nc1ccccn1)c1ccc(C(F)(F)F)cc1
active: T-47D breast -29.7% | SW-620 colon -11.2% | MCF7 breast -11.2% | HCT-116 colon -45% | HCC-2998 colon -25.1%
inactive: BT-549 breast 32.2% | MDA-MB-435 melanoma 18.7% | KM12 colon 13.5%

FC(F)(F)c1cn(CC2CNC2)c2ncnc(Cl)c12
inactive: T-47D breast 102% | BT-549 breast 125% | MDA-MB-435 melanoma 109% | SW-620 colon 104% | MCF7 breast 103% | HCT-116 colon 108% | HCC-2998 colon 99.5% | KM12 colon 104%

O=S(=O)(CCN1CCOCC1)Nc1cc(-c2ccc3ncnc(Nc4ccc(F)c(Cl)c4)c3c2)cnc1Cl
active: T-47D breast -32.6% | BT-549 breast -9.24% | MDA-MB-435 melanoma 6.92%
inactive: SW-620 colon 30.4% | MCF7 breast 13.6% | HCT-116 colon 18.9% | HCC-2998 colon 17.4% | KM12 colon 20.8%

CCCCCCCCCCCCCCCCNc1ccccc1
inactive: T-47D breast 88.6% | BT-549 breast 71.7% | MDA-MB-435 melanoma 111% | SW-620 colon 108% | MCF7 breast 90.1% | HCT-116 colon 101% | HCC-2998 colon 105% | KM12 colon 88.7%

c1ccc2c(c1)Oc1cccnc1-n1nccc1-2
inactive: T-47D breast 105% | BT-549 breast 101% | MDA-MB-435 melanoma 107% | SW-620 colon 102% | MCF7 breast 98.6% | HCT-116 colon 104% | HCC-2998 colon 110% | KM12 colon 100%

Nc1ncnc2c1c(-c1ccc(Oc3ccccc3)cc1)nn2C[C@@H]1SSC[C@H]1O
active: T-47D breast 3.82% | MDA-MB-435 melanoma 8.48%
inactive: BT-549 breast 57.9% | SW-620 colon 90.4% | MCF7 breast 11.4% | HCT-116 colon 46.4% | HCC-2998 colon 88.4% | KM12 colon 34.8%

CC(CN(C)C)CN1c2ccccc2CCc2ccccc21 (stereo unspecified)
inactive: T-47D breast 78.1% | BT-549 breast 90.7% | MDA-MB-435 melanoma 72.4% | SW-620 colon 93.3% | MCF7 breast 96.3% | HCT-116 colon 53.2% | HCC-2998 colon 54.6% | KM12 colon 106%

CCc1cccc(-c2ccccc2)c1
inactive: T-47D breast 110% | BT-549 breast 97.1% | MDA-MB-435 melanoma 109% | SW-620 colon 99.8% | MCF7 breast 105% | HCT-116 colon 98.8% | HCC-2998 colon 110% | KM12 colon 102%

O=C(O)c1cccc2oc(-c3ccccc3O)nc12
inactive: T-47D breast 52.2% | BT-549 breast 75.5% | MDA-MB-435 melanoma 71.3% | SW-620 colon 47.3% | MCF7 breast 59.1% | HCT-116 colon 36.8% | HCC-2998 colon 44.7% | KM12 colon 46%

COc1cc(/C=C/C(=O)N2CCC=CC2=O)cc(OC)c1OC
inactive: T-47D breast 25.6% | BT-549 breast 58.3% | MDA-MB-435 melanoma 57.2% | SW-620 colon 29.3% | MCF7 breast 15.3% | HCC-2998 colon 100% | KM12 colon 66.6%
active: HCT-116 colon 6.96%

CC(C)(C)OC(=O)N1CCN(CCn2cc(C(F)(F)F)c3c(Cl)ncnc32)CC1
inactive: T-47D breast 90.3% | BT-549 breast 118% | MDA-MB-435 melanoma 47.1% | SW-620 colon 12% | MCF7 breast 87.4% | HCT-116 colon 12.1% | HCC-2998 colon 86.1% | KM12 colon 95.9%

O=S(=O)(CCN1CCOCC1)Nc1cncc(-c2ccc3ncnc(Nc4ccc(F)c(Cl)c4)c3c2)c1
active: T-47D breast -17.9%
inactive: BT-549 breast 49.7% | MDA-MB-435 melanoma 87.2% | SW-620 colon 90.2% | MCF7 breast 47.3% | HCT-116 colon 56.1% | HCC-2998 colon 74.4% | KM12 colon 95.9%

COc1ccc(-c2nnc(SCC(=O)Nc3ccc(C(=O)/C=C/c4ccccc4)cc3)o2)cc1OC
inactive: T-47D breast 98.7% | BT-549 breast 98.3% | MDA-MB-435 melanoma 92.7% | SW-620 colon 103% | MCF7 breast 56% | HCT-116 colon 51.8% | HCC-2998 colon 116% | KM12 colon 99.6%

c1coc(CSc2ncnc3nc[nH]c23)c1
inactive: T-47D breast 93.6% | BT-549 breast 120% | MDA-MB-435 melanoma 116% | SW-620 colon 97.9% | MCF7 breast 89.9% | HCT-116 colon 97.7% | HCC-2998 colon 107% | KM12 colon 102%

O=C(Nc1ccc(-n2ccc3c(NC(=O)c4ccccc4)nccc32)cc1)Nc1ccc(Cl)c(Cl)c1
active: MDA-MB-435 melanoma -58.9% | SW-620 colon -64.6% | MCF7 breast -91.9% | HCT-116 colon -94.5% | HCC-2998 colon -57.6% | KM12 colon -49.1%
inactive: T-47D breast 20.7% | BT-549 breast 40.3%

COc1cccc(-c2nc3sccn3c2-c2ccnc(NCCNC(=O)Nc3cccc(C(F)(F)F)c3)n2)c1
inactive: T-47D breast 42.9% | BT-549 breast 71.9% | MDA-MB-435 melanoma 21.5% | SW-620 colon 88.9% | MCF7 breast 54.8% | HCT-116 colon 44.6% | HCC-2998 colon 40.8% | KM12 colon 33.5%

CC1(C)N=C(N)N=C(N)N1c1ccc(F)c(C(F)(F)F)c1
inactive: T-47D breast 91.1% | BT-549 breast 61.5% | MDA-MB-435 melanoma 40.6% | SW-620 colon 30.2% | MCF7 breast 26.8% | HCT-116 colon 19.8% | HCC-2998 colon 34.3% | KM12 colon 27.2%

CC(NCCC(c1ccccc1)c1ccccc1)c1ccccc1 (stereo unspecified)
inactive: T-47D breast 109% | BT-549 breast 83.1% | MDA-MB-435 melanoma 27% | SW-620 colon 36.7% | MCF7 breast 74.8% | HCT-116 colon 42.8% | KM12 colon 41.5%
active: HCC-2998 colon -31.1%

COc1ccc2c(c1)OC(N)=C(C#N)C2c1ccc(F)cc1 (stereo unspecified)
active: MDA-MB-435 melanoma -4.14%
inactive: T-47D breast 40.7% | BT-549 breast 20.1% | SW-620 colon 18.6% | MCF7 breast 18.1% | HCT-116 colon 24.9% | HCC-2998 colon 54.5% | KM12 colon 26.4%

CN(C)c1ccc(/C=c2\s/c(=C\C(=O)C(C)(C)C)[nH]c2=O)cc1
inactive: T-47D breast 81.4% | BT-549 breast 97.3% | MDA-MB-435 melanoma 89.3% | SW-620 colon 101% | MCF7 breast 86.7% | HCT-116 colon 91.2% | HCC-2998 colon 107% | KM12 colon 81.9%

C=C1C(=O)O[C@H]2[C@H]1CC/C(COC(=O)c1ccccc1)=C\CC[C@@]1(C)O[C@@H]21
active: T-47D breast -18.7% | BT-549 breast -13.7% | MDA-MB-435 melanoma -3.73% | SW-620 colon -55.4% | MCF7 breast -30.7% | HCT-116 colon -86.6%
inactive: HCC-2998 colon 83.9% | KM12 colon 65.6%

C[C@H]1C=C(C[C@@H](O)CCCCCCCCCC[C@@H](O)[C@H]2CCC(=O)O2)C(=O)O1
inactive: T-47D breast 92.6% | BT-549 breast 112% | MDA-MB-435 melanoma 113% | SW-620 colon 99.9% | MCF7 breast 118% | HCT-116 colon 87.9% | HCC-2998 colon 97.7% | KM12 colon 105%
